# Data: ChEMBL document CHEMBL3988442, “University of Dundee, Small-Polar-MMV Screening Library” (2021)
# For some of these results: Measured potencies and affinities stand elsewhere.
# How the values were obtained:
# Design in all cases: scale not given: direction of the effect not stated beside the values
# [1] = biological target: Protein translocase subunit SecA (Escherichia coli (strain K12)) (UniProt P10408); experiment: Assay to Identify E. coli SecA ATPase Inhibitors; type: functional; conditions: 30 µM
# Chain of Protein translocase subunit SecA (Escherichia coli (strain K12)) (P10408 whole entry): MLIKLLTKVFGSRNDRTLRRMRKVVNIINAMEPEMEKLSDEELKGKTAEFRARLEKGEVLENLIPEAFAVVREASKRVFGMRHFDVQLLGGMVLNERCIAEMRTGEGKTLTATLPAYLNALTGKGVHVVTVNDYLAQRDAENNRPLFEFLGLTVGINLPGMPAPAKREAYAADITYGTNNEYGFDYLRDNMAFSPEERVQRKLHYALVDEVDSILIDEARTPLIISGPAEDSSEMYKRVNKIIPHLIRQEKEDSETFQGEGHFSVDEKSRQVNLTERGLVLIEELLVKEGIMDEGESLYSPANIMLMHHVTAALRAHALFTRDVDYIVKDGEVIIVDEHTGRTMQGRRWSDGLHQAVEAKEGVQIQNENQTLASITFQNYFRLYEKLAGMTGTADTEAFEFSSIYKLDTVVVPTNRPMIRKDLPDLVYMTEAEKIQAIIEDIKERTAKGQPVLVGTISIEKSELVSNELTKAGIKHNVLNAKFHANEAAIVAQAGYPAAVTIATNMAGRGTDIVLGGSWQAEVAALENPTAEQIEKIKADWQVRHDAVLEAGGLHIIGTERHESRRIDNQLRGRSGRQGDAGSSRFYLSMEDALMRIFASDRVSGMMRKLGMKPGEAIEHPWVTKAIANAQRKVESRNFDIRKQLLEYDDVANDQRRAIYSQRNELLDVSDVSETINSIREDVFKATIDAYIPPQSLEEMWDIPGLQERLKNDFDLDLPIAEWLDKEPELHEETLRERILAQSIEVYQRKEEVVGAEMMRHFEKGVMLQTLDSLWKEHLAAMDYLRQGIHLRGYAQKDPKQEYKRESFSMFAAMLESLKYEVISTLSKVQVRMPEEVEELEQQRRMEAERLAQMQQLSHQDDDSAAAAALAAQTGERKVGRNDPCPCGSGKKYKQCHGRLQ
# [2] = biological target: T1, Ubiquitin-activating enzyme e1, putative (Leishmania donovani (strain BPK282A1)) (UniProt E9BSI1); experiment: Leishmania donovani Ubiquitin Activating Enzyme (LdE1); type: functional; conditions: 30 µM
# T1 sequence (whole entry): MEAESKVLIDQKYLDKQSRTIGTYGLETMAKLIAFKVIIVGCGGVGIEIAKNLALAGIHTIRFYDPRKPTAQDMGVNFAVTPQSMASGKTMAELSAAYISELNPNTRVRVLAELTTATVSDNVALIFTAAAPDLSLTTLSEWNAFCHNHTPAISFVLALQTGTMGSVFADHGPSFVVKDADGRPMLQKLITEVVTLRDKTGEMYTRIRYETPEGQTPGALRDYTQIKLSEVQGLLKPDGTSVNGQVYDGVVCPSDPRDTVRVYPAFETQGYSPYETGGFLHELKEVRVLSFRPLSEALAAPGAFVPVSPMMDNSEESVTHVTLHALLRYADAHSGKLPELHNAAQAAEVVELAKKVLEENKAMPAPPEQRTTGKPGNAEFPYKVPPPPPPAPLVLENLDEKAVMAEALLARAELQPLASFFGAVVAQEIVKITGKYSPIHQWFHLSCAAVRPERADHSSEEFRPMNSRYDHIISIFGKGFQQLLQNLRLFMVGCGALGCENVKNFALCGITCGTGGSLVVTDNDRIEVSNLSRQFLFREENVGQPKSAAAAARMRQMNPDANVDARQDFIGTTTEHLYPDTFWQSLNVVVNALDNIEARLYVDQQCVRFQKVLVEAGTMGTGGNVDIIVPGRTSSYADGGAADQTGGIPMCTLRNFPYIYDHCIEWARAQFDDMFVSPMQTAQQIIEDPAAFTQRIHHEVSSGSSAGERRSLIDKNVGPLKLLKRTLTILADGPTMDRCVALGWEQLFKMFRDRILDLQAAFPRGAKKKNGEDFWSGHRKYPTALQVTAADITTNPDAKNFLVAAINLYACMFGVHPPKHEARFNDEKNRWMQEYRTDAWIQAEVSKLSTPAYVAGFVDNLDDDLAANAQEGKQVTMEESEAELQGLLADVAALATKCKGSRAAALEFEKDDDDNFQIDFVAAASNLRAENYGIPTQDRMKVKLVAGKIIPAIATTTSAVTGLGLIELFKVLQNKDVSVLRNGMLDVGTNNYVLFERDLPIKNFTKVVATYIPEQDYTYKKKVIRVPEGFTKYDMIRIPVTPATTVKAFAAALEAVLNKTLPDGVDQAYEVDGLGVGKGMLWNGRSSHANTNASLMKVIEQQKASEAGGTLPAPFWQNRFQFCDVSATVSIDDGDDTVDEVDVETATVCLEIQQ
# [3] = biological target: AMP-activated protein kinase, AMPK (Homo sapiens) (UniProt P54646+O43741+P54619+Q9UGJ0+Q9Y478+Q13131+Q9UGI9); experiment: AMP-dependent Kinase enzyme assay. An in vitro enzyme assay that detects ADP turnover that is directly proportional to AMPK activity. This uses naive AMPK that is activated during the assay with MK-8722; type: functional; conditions: 30 µM
# [4] = biological target: Sialic acid-binding Ig-like lectin 9 (Homo sapiens) (UniProt Q9Y336); experiment: Hs-Siglec9 ALPHAscreen SOP 20170721; conditions: 10 µM
# Chain of Sialic acid-binding Ig-like lectin 9 (Homo sapiens) (Q9Y336 whole entry): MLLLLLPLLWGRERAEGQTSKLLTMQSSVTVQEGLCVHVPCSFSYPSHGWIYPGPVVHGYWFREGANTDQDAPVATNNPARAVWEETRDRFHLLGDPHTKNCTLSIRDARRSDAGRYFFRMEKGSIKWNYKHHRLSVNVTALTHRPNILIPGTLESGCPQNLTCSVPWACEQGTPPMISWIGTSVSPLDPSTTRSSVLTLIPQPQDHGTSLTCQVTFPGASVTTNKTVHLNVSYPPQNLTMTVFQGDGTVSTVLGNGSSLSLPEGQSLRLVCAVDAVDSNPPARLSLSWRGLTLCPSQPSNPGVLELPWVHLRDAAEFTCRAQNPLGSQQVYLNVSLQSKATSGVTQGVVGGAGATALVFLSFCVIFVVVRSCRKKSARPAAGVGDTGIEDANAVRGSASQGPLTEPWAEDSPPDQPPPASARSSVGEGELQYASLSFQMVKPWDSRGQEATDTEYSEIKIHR
# [5] = tested on: Trypanosoma cruzi; experiment: Trypanosoma cruzi phosphomannomutase and mannose-1-phosphate guanylyltransferase assay; type: functional; conditions: 10 µM
# [6] = biological target: T2, Arginase-2, mitochondrial (Homo sapiens) (UniProt P78540); experiment: in vitro enzyme assay to detect the production of urea directly proportional to the activity of Arginase II; type: functional; conditions: 33.3 µM; note: in the data most compounds retested in dose-response had high values
# T2 sequence (whole entry): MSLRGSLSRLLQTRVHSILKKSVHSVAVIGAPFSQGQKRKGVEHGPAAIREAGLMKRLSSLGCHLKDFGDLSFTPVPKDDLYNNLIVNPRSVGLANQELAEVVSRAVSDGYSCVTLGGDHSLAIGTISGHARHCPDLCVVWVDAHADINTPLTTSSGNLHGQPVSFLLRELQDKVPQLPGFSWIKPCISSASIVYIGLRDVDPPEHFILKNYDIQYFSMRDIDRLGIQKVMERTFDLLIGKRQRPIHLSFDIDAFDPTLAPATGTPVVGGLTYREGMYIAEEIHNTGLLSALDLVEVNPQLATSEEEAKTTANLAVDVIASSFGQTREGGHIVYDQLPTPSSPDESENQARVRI
# [7] = biological target: T3, Proteasome subunit beta (Trypanosoma cruzi) (UniProt O96673); experiment: Trypanosoma cruzi proteasome chymotrypsin-like activity (TcProtChymo) assay.; note: in the data most compounds retested in dose-response had high values; type: functional; conditions: 9.37 µM
# T3 sequence (whole entry): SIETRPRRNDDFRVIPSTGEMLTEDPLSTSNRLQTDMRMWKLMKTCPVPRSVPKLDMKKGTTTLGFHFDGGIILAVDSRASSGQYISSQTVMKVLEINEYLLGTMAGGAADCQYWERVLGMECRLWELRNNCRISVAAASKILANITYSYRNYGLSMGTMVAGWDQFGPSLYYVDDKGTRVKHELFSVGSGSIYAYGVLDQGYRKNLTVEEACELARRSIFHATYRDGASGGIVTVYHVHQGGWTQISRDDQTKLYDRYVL
# [8] = species on record: Homo sapiens; experiment: To identify inhibition of the IFN signalling (Jak-Stat) pathway via expression of an eGFP reporter gene under the control of an IFN-stimulated response element (ISRE) containing MxA promoter.; type: functional; conditions: 30 µM
# [9] = biological target: T4, Tyrosyl-tRNA synthetase, putative (Trypanosoma cruzi (strain CL Brener)) (UniProt Q4DSP6); experiment: Trypanosoma cruzi tyrosyl tRNA synthetase (TcYRS) _High Tyrosine SOP; type: functional; conditions: 30 µM; note: in the data most compounds retested in dose-response had high values
# T4 sequence (whole entry): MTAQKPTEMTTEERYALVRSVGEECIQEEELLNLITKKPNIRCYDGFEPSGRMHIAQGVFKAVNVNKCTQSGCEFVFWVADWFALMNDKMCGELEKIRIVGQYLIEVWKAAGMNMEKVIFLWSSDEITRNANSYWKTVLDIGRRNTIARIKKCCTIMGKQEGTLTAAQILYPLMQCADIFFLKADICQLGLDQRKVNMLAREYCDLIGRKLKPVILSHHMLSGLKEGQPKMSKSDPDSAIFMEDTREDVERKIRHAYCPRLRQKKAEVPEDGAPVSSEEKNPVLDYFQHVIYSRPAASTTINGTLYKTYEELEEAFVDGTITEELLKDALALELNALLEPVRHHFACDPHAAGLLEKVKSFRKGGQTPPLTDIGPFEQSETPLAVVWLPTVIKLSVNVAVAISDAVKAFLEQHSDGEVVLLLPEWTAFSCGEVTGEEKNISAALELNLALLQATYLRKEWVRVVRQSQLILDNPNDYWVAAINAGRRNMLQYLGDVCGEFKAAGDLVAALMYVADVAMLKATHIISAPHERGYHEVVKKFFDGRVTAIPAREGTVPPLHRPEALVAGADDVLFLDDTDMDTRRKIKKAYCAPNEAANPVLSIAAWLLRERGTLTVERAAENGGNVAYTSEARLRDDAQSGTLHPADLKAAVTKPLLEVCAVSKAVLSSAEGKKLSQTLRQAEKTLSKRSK
# [10] = biological target: T4, Tyrosyl-tRNA synthetase, putative (Trypanosoma cruzi (strain CL Brener)); experiment: Trypanosoma cruzi tyrosyl tRNA synthetase (TcYRS) SOP; type: functional; conditions: 30 µM
# [11] = biological target: Chromo domain-containing protein 1 (Saccharomyces cerevisiae (strain ATCC 204508 / S288c) (Baker's yeast)) (UniProt P32657); experiment: ScCHD-1 Enzyme Inhibition Assay; type: functional; conditions: 30 µM; note: in the data most compounds retested in dose-response had high values
# Chain of Chromo domain-containing protein 1 (Saccharomyces cerevisiae (strain ATCC 204508 / S288c) (Baker's yeast)) (P32657 whole entry, the tested form may be a part): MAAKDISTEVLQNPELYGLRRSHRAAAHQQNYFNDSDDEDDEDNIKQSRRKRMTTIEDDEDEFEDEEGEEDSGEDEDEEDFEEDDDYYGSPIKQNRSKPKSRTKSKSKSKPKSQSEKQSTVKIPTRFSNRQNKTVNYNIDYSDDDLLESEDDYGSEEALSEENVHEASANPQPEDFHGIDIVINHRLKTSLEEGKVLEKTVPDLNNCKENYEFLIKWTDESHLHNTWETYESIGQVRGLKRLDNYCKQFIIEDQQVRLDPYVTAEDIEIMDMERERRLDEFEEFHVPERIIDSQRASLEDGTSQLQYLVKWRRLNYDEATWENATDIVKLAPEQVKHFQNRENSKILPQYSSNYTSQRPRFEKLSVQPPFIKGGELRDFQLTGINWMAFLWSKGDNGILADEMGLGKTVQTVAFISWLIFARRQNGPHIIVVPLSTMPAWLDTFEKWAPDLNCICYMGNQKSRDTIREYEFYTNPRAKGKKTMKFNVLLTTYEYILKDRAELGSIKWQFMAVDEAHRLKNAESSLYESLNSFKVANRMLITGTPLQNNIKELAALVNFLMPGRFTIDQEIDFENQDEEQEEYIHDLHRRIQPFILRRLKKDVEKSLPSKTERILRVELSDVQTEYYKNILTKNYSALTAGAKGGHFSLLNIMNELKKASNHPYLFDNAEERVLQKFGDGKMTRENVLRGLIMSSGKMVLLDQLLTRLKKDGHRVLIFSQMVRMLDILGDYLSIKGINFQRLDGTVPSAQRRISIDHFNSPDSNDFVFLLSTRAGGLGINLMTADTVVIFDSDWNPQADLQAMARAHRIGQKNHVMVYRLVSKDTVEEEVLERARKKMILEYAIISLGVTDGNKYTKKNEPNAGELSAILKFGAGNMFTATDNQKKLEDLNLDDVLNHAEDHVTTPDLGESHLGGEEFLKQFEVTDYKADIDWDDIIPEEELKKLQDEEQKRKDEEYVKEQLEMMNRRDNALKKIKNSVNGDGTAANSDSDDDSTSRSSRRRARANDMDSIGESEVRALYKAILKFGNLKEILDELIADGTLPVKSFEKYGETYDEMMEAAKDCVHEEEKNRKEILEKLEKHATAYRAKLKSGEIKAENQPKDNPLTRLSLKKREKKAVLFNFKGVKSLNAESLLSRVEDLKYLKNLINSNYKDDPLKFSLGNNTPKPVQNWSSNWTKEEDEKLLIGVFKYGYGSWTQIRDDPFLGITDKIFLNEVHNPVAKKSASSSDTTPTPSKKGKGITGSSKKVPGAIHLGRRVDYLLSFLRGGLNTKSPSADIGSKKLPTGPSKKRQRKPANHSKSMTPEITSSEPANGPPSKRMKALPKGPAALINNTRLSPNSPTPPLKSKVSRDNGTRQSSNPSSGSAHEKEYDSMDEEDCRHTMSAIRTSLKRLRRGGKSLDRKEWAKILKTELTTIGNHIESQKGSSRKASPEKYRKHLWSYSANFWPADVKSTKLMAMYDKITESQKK
Compound,Percent Effect [1] [%],Percent Effect [2] [%],Percent Effect [3] [%],Percent Effect [4] [%],Percent Effect [5] [%],Percent Effect [6] [%],Percent Effect [7] [%],Percent Effect [8] [%],Percent Effect [9] [%],Percent Effect [10] [%],Percent Effect [11] [%]
CN(Cc1ccccn1)C1COC2(CCN(Cc3nccs3)CC2)C1 (stereo not drawn),-4.64,21.3,-8.85,-0.12,1.35,-57.5,12.8,5.05,5.21,20,-11.7
Fc1cccc(-c2nc(CN3CCOC(Cn4cncn4)C3)co2)c1 (stereo not drawn),-1.25,0,1.03,1.46,8.97,-1.14,4.67,-3.37,0.493,3.8,-3.88
O=C1CO[C@@H]2CN(CC3CCOCC3)C[C@H]2N1CC1CC1,-3.37,10.8,5.33,-0.714,-5.18,5.41,20.1,10.6,5.41,17.9,3.58
COc1cccc(CNC(CN2CCN(C)CC2)c2ccccc2)c1 (stereo not drawn),-5.66,5.41,-4.3,-1.53,-6.75,1.74,9.19,11.2,1.07,3.7,-3.35
Cc1ccc(C(=O)N2C[C@@H]3OCCN(CCN4CCCC4)[C@@H]3C2)cn1,-3.52,8.11,0.326,-5.24,-2.25,2.23,21,-5.79,5.41,15.4,-1.17
O=C(NCCNc1cnccn1)N1CCN(Cc2cccnc2)CC1,-5.13,8.86,-3.44,-10.1,3.38,1.5,15.1,10.6,7.29,20.2,-33.3
NCC(=O)N1CCCC(c2cncc(Nc3ncccn3)n2)C1 (stereo not drawn),-3.81,9.46,17.7,18,-2.57,-3.48,10.3,5.7,5.38,11.7,2.63
CCCOc1cc(C)ccc1NC(=O)NCCC(=O)N(C)C,-4.1,13.7,-1.53,-3,-3.33,4.09,20.6,10.2,6.45,15,-2.56
